# Results: PubChem BioAssay AID1211 (NMMLSC, 2008)
# Molecular target: Estrogen receptor (Homo sapiens) (UniProt P03372)
# Experiment: displacement of fluorescent estrogen from ERalpha – cell-based, Cos7 ERalpha-GFP, flow cytometry, primary screen (AID 1211);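 further: 0% = DMSO vehicle wells and 100% = no E2-Alexa633 signal left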
# Details: fluorescent ligand competition, binding inhibition, at 0.1 µM, stronger effect = higher value
# Chain of Estrogen receptor (Homo sapiens) (P03372 whole entry, looked up): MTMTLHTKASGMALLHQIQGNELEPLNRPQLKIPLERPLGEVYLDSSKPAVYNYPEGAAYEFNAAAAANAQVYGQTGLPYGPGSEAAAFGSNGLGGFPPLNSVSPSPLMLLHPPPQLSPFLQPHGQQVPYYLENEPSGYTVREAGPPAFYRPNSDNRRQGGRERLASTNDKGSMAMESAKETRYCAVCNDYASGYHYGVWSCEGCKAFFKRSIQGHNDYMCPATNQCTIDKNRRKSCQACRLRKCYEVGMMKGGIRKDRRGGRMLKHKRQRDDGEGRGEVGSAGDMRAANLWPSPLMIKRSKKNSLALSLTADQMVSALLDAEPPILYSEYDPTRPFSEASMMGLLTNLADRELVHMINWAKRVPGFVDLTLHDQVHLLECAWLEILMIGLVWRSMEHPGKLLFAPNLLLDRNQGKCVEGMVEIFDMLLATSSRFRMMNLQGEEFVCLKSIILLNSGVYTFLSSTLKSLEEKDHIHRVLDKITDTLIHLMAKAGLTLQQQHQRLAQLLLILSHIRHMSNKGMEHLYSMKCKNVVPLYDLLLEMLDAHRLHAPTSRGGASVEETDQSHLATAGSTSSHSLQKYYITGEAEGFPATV
row,SMILES,inhibition of ligand binding
1,O=C(CSc1nnc(SCC(=O)c2ccco2)s1)c1ccco1,28%
2,O=Cc1cn(-c2ccccc2)nc1-c1cc2c(ccc3ccccc32)oc1=O,55%
3,O=c1c2c([nH]c3ccccc13)C(=C1CCCC1)CC2,36%
4,CC1(N2CCOCC2)CC2(O)C(=[N+]1[O-])CCc1nonc12 (centres undefined),46%
5,O=C1N/C(=C\c2ccc(O)cc2)C(=O)c2ccccc21,14%
6,Oc1ccc(-c2csc(-c3c[nH]c4ccccc34)n2)c(O)c1,45%
7,CN1CCC(=NNC(=O)c2cn(-c3ccccc3)nc2-c2ccccc2)CC1,11%
8,Cn1nc([N+](=O)[O-])c2c(-c3nc4ccccc4s3)c(N)n(C3CCCCC3)c2c1=O,18%
9,Cc1ccc(Oc2cc(N3CCOCC3)nc(-c3ccccc3)n2)cc1,66%
10,CC(C)CC(=O)Nc1ccc(C(=O)COc2ccc(-c3nnco3)cc2)cc1,23%
11,O=c1cc(-c2ccco2)oc2c1ccc1ccccc12,4%
12,NC(=S)n1[nH]c(-c2ccc([N+](=O)[O-])cc2)c(N=Nc2ccc(O)cc2)c1=O,18%
13,Nc1ccc2nc(-c3cccs3)[nH]c2c1,49%
14,Cc1ccnc(NS(=O)(=O)c2ccc(NC(=O)Cc3cccs3)cc2)n1,63%
15,CCCSc1nc(C)c(-c2csc(C(C#N)=C3CCCC3)n2)cc1C#N,44%
16,O=C(Nc1ccc(O)cc1C(=O)O)c1ccc2c(c1)C(=O)N(Cc1ccco1)C2=O,86%
17,Cc1cc(C)c(C(=O)COc2cccnc2[N+](=O)[O-])cc1C,30%
18,Cc1cc(NC(=O)CSc2cn(CCNC(=O)c3ccc(Cl)cc3)c3ccccc23)no1,37%
19,COCCOC(=O)c1[nH]c2c(c1C)C(=O)CC(c1ccco1)C2 (centres undefined),8%
20,Cc1cc(C(=O)O)ccc1-n1c(C)ccc1C,58%

row,SMILES,inhibition of ligand binding
1,c1ccc(OCc2nnc3sc(C4COc5ccccc5O4)nn23)cc1 (centres undefined),5%
2,COc1cccc([C@@H]2Oc3ccc(OC)cc3C(=O)[C@H]2O)c1,43%
3,CC1(C)CC(=O)c2c(oc3cc(O)c(O)cc23)C1,54%
4,CCOc1cccc2cc(-c3cn4cc(C)ccc4n3)c(=O)oc12,29%
5,CN(C)CC(=O)N1c2ccccc2CCc2ccc(NC(=O)c3ccc(N)cc3)cc21,41%
6,O=C(Nc1nccs1)c1ccc2nccnc2c1,24%
7,Nc1ccc2oc(-c3ccc4nc[nH]c4c3)nc2c1,55%
8,O=c1oc2ccccc2cc1-c1ccc(O)cc1,24%
9,COc1ccc(C2Nc3ccccc3C(=O)N2Cc2ccccc2)cc1Cn1nnc2ccccc21 (centres undefined),19%
10,O=C1/C(=C\c2ccco2)SC(=S)N1c1ccc(O)cc1,31%
11,Nc1ccc(-c2nc3ccc([N+](=O)[O-])cc3[nH]2)cc1,82%
12,COc1cccc(-n2nnnc2SCC(=O)Nc2ccc(C(C)=O)cc2)c1,45%
13,Cc1nn(-c2ccccc2)c(/N=C/c2ccc(O)cc2)c1-c1ccccc1,50%
14,COc1ccc(NC(=O)C(NC(=O)c2ccc(=O)[nH]c2)c2ccc(C)cc2)cc1 (centres undefined),13%
15,Nc1nc(-c2ccc3c(c2)NC(=O)CO3)cs1,12%
16,Cc1noc(C)c1COC(=O)c1cc2c3ccccc3n(C)c2s1,33%
17,CCOC(=O)c1c(/N=C/c2ccc(O)cc2O)sc2c1CCC2,42%
18,CC1CC(C(F)(F)C(F)(F)F)n2nc(C(=O)O)cc2N1 (centres undefined),9%
19,C/C(N)=C(/C#N)C(=O)CSc1nnc(Cc2ccccc2F)n1N,3%
